Bioassay records deposited in PubChem BioAssay by National Center for Advancing Translational Sciences (NCATS).
CHX counter: Cycloheximide Counterscreen for Small Molecule Inhibitors of Shiga Toxin | 300,000 compounds, 12% hits | max response, % | cell reporter, cycloheximide protein synthesis inhibition counterscreen | AID 2314, 2010; in the data active = max response mostly above about 13%, no sharp cut-off; inactive = mostly below about 14%; note: read at 38.3 µM for the half of the compounds with a filed dose; 0% is about no effect
Pf growth 48h: Primary qHTS for delayed death inhibitors of the malarial parasite plastid, 48 hour incubation. 310,000 compounds, 5.9% hits. P. falciparum luciferase growth in erythrocytes, 48 h. Potency, µM (series often up to 28.7 µM), for inactives: top-dose activity change, negative = inhibition, actives largely listed as inhibitors. AID 504832, 2011; note: potency is the fitted concentration of half-maximal effect; % is set by controls: 0 for no effect and ±100 for the full control effect
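Luciferase-expressing P. falciparum in infected erythrocytes (2% hematocrit, 0.1% parasitemia final) in RPMI 1640/0.5% Albumax were exposed to compound for 48 hours at 37 C, 5% CO2; growth read as luminescence.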
Marburg entry inh: qHTS for inhibitors of binding or entry into cells for Marburg Virus. Marburg virus pseudotyped entry inhibition, cell reporter. Potency, µM (series often up to 37.8 µM), for the others: top-dose activity change, negative = inhibition, hits mostly inhibitors. 300,000 compounds, 1.8% hits. AID 540276, 2011; calls by dose curve; tested in HEK293 cells; note: potency is the fitted concentration of half-maximal effect; % is set by controls: 0 for no effect and ±100 for the full control effect
Pf growth 96h: Primary qHTS for delayed death inhibitors of the malarial parasite plastid, 96 hour incubation. P. falciparum luciferase reporter growth, 96 h. Potency, µM (series often up to 28.7 µM), without a hit: at the highest dose activity change, negative = inhibition, actives largely listed as inhibitors. 320,000 compounds, 6.9% hits. AID 504834, 2011; note: potency is the fitted concentration of half-maximal effect; % is set by controls: 0 for no effect and ±100 for the full control effect
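Infected RBCs, 2% Hct / 0.05% parasitemia final; luciferase-reporter P. falciparum; cpd 96 h, 37 C, 5% CO2; luciferase detection reagent; luminescence.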
LASV entry inh: qHTS for Inhibitors of binding or entry into cells for Lassa Virus | Lassa virus pseudotype entry inhibition, cell reporter | Potency, µM (series often up to 37.9 µM), for inactives: at the highest dose activity change, negative = inhibition, hits mostly inhibitors | 300,000 compounds, 1.2% hits | AID 540256, 2011; calls by dose curve; tested in HEK293 cells; note: potency is the fitted concentration of half-maximal effect; % is set by controls: 0 for no effect and ±100 for the full control effect; nearly all actives have a fitted effect of over 50% in size
Shiga toxin inh: A qHTS for Small Molecule Inhibitors of Shiga Toxin | AID 2315, 2010 | 290,000 compounds, 9.2% hits | inhibition, % at 38.7 µM | Vero cells, Shiga toxin protein synthesis inhibition reporter; in the data active = inhibition mostly above about 28%, no sharp cut-off; inactive = mostly below about 43%; note: 0% is about no effect
* hit, by the source's call; ? = inconclusive; / = no result given; [ ] = another dose, or the depositor's remark. A selection: hits, their analogues and other compounds. The true share with any hit is near 19%. Unless noted, calls come from the whole dose curve; as a rule, active = well fitted inhibition curve with a large enough effect; inconclusive = small, poorly fitted or top-dose-only effect, or another doubt; inactive = no such curve, though single readings can be large or run the other way.

SMILES	CHX counter	Pf growth 48h	Marburg entry inh	Pf growth 96h	LASV entry inh	Shiga toxin inh
CC(C)C(=O)Nc1nnc(CCc2nnc(NC(=O)C(C)C)s2)s1	-5	6%	0%	?	?	15
CCn1cc([N+](=O)[O-])c(C(=O)N2N=C(c3ccccc3)CC2c2ccc([N+](=O)[O-])cc2)n1 (centres undefined)	15	13µM*	11%	?	8%	20
COc1ccc(CNc2nc3ccccc3n2C(C)C)cc1	1	-23%	/	?	/	2
COc1ccccc1CNC(=O)CN1C(=O)NC(C)(c2ccc(C(C)(C)C)cc2)C1=O (centres undefined)	-2	?	?	?	20%	-3
O=C1NC(c2cccs2)Nc2sc3c(c21)CCCC3 (centres undefined)	38*	60%	?	/	?	87*
CC(=O)c1c(C)[nH]c(C(=O)Nc2nc(C)cs2)c1C	-1	80%	1.8µM*	121%	2.2µM*	4
Cc1cc(OCC(=O)N[C@@H](Cc2ccccc2)C(=O)O)c2c3c(c(=O)oc2c1)CCC3	-2	-9%	/	58%	/	-5
CC(=O)NC1=NN(C(C)=O)C(c2cccc([N+](=O)[O-])c2)S1 (centres undefined)	-1	-9%	6%	-1%	1%	-11
CCc1nc(Nc2ccc(N3CCN(C(C)=O)CC3)cc2)c2oc3ccccc3c2n1	18*	10µM*	?	32%	?	-4
COCCN(CCOC)Cc1cc(=O)oc2cc3c(cc12)CCC3	-2	-17%	4%	-27%	-7%	20
OC(CNCc1ccccc1)(c1ccc(F)cc1)c1ccc(F)cc1	-4	4.7µM*	?	2.1µM*	-5%	4
CC1CN(c2nnc(NC(=O)c3ccccc3)s2)CC(C)O1 (centres undefined)	23	20%	?	42%	2%	62*
CC(C)(C)N1C(=O)c2ccc(C(=O)Nc3nccs3)cc2C1=O	31*	0%	1%[46.1 µM]	57%	?	57*
Cc1cn2c(=O)cc(COc3ccc(NC(=O)c4ccc(C(C)(C)C)cc4)cc3)nc2s1	/	/	22%[46.1 µM]	/	19%[46.1 µM]	/
CCc1nnc(NC(=O)CSc2nc3c([nH]c4ccccc43)c(=O)n2CCOC)s1	-1	4%	28%	12%	?	32
CN1CCCC(OC(=O)c2cc(Cl)cc(Cl)c2)C1 (centres undefined)	2	-15%	10%	16%	1%	-15
Cc1[nH]c(C)c(C(=O)/C=C/c2ccc([N+](=O)[O-])cc2)c1C	60*	?	/	-22%	/	129*
COc1ccc(OC)c(N(CC(=O)NCc2ccccc2)S(=O)(=O)c2ccccc2)c1	/	/	?	/	-4%[46.1 µM]	/
Cc1c2c(n3c(nc4ccccc43)c1C#N)N(c1ccccc1)CC2	6	2.1µM*	29%	0.66µM*	4%	-46
CCN(CC(=O)Nc1cc(Cl)ccc1C)C(=O)Cc1sc(C)nc1-c1ccc(F)cc1	/	?	?	4.7µM*	-28%	/
Cc1ccsc1/C=N/NC(=O)C(O)c1ccccc1 (centres undefined)	9.6*	16%	/	-14%	/	12
COc1cc(OC)cc(C(=O)O/N=C(\N)c2ccncc2)c1	5	?	-1%	?	14%	26
Cc1cc(=O)c(C(=O)O)c(C)n1-c1ccccc1	/	/	6%	/	25%	/
O=C(CSc1ncn[nH]1)Nc1nc(-c2ccccc2)ns1	34*	102%	-3%	/	?	49*
Cc1cccc(NC(=O)c2cc(S(=O)(=O)N(C)c3ccc(F)cc3)ccc2Cl)n1	/	0.33µM*	-13%	0.37µM*	-15%	/
CCOC(=O)Nc1cc(C(=O)OCC)c(C)nc1C	-5	8%	4%	11%	-11%	12
Clc1ccc(Nc2ccc(NCc3ccccc3)nn2)cc1	34*	4.7µM*	6%	1.9µM*	10%	60*
O=C(C=C=Nc1ccccc1)C(=O)N=C=Cc1ccccc1	24*	?	?	?	7%	72*
CC1CCN(CCNC(=O)c2ccc3c(=O)n(Cc4ccc(Cl)cc4)c(=S)[nH]c3c2)CC1	9	3.7µM*	/	-6%	/	-1
